# Inconclusive results are not listed. Unmarked numbers belong to inactive results. Activity calls are given as the source filed them. The call rests on the fitted dose curve; in most records, active means well fitted cell-killing curve with a large enough effect in the repeat runs; inconclusive means weak or mixed curves, or effect the other way; inactive means flat fitted curve, though single readings scatter.
# Test: qHTS assay to identify small molecule antagonists of the estrogen receptor alpha (ER-alpha) signaling pathway using the BG1 cell line in the presence of 0.1 nM 17-beta-estradiol - cell viability counter screen (AID 1259241); further: nearly all actives have a fitted effect of over 40% in size
# Conditions: VM7Luc4E2 (BG1) viability, CellTiter-Fluor protease, 22 h, 0.1 nM estradiol agonist added; series mostly up to 92.4 µM; activity change, negative = cytotoxicity: at the top concentration
# In short: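 VM7Luc4E2 cells (endogenous full-length ER-alpha, 4xERE-luciferase), cultured 5 days in charcoal-stripped serum, exposed to compounds with 0.1 nM 17beta-estradiol (final) for 22 hr at 37C. Viability read in same wells as live-cell protease fluorescence after 30 min.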
# On the % scale 0 is the no-effect control and ±100 the full control effect; potency means the concentration at half of the fitted maximal effect.
SMILES,"activity change, negative = cytotoxicity",Potency
Cc1ccc(Cl)c(Nc2ccccc2C(=O)O)c1Cl,2.37% [at 42.5 µM],–
NC1[C@H]2CN(c3nc4c(cc3F)c(=O)c(C(=O)O)cn4-c3ccc(F)cc3F)C[C@@H]12 (stereo partly drawn),-1.81% [at 42.5 µM],–
CCOC(=O)c1ccc(O)c(O)c1,2.94% [at 42.5 µM],–
CCCCCCCCOc1ccc(C(=O)O)cc1,0%,–
CC1CC(OC(=O)C(O)c2ccccc2)CC(C)(C)N1C (stereo not drawn),7.41% [at 42.5 µM],–
CC(C)(C)C(=O)C(=O)O,-3.58%,–
CCC1(CO)COCOC1,-18.7%,–
CC[C@]1(O)C[C@H]2CN(CCc3c([nH]c4ccccc34)[C@@](C(=O)OC)(c3cc4c(cc3OC)N(C=O)[C@H]3[C@@](O)(C(=O)OC)[C@H](OC(C)=O)[C@]5(CC)C=CCN6CC[C@]43[C@@H]65)C2)C1,-22.1% [at 42.5 µM],–
OC(CCN1CCCC1)(c1ccccc1)C1CCCCC1 (stereo not drawn),-7.75% [at 42.5 µM],–
CCOC(=O)c1ccc(C#Cc2ccc3c(c2)C(C)(C)CCS3)nc1,4.2% [at 42.5 µM],–
COC(=O)[C@H]1[C@H]2C[C@@H]3c4[nH]c5cc(OC)ccc5c4CCN3C[C@H]2C[C@@H](OC(=O)/C=C/c2ccc(O)c(OC)c2)[C@@H]1OC,5.08% [at 42.5 µM],–
O=C1c2ccccc2C(=O)C1(O)O,-10.8%,–
Nc1nnc(-c2ccc([N+](=O)[O-])o2)o1,–,61.1 µM (active)
Oc1ccc(Cl)c2cccnc12,-11.2% [at 42.5 µM],–
CCCCCCCC/C=C\CCCCCCCCO,9.15%,–
O=C(OCC(O)CO)c1ccccc1Nc1ccnc2cc(Cl)ccc12 (stereo not drawn),-10.7% [at 42.5 µM],–
C[C@H]1C[C@H](O)c2ccsc2S1(=O)=O,4.27% [at 42.5 µM],–
CO/N=C(/C(=O)N[C@@H]1C(=O)N2C(C(=O)O)=C(COC(N)=O)CS[C@H]12)c1ccco1,0%,–
